SMILES strings stand for the structures. This is part of a sample that, as a whole, favours compounds with a hit. Of some 83,000 tested, about 20% had one in any assay.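 Treatment: one concentration, 48 hours, 96-well format. Scoring: percent growth, with anything below 10 considered active.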 Unmarked numbers belong to inactive results. Calls of active or inactive are those of the source.

The subject of the assay is OVCAR-4 ovarian. Put plainly: NCI-60 one-dose screen, 48 h (100 = growth as untreated, 0 = no growth, -100 = all killed). Conditions: 10 µM unless noted.
For the compound `CS(=O)(=O)Nc1ccc(C(=O)NC(C(=O)NO)c2ccc(-c3cccc(F)c3)cc2)cc1` (centres undefined), the growth was 70.9%.
Take `COc1cccc2c1C=C1CCCCC3=Cc4c(OC)cccc4OC13O2`: the growth was 57.7%.
As to `COc1cccc(/C(C#N)=C/c2nc3c(N4CCOCC4)nc(Cl)nc3n2C)c1`, the growth was -65.9% (active).
In the case of `NCCOc1ncccc1/C=C1\c2ccccc2-c2ccc(F)cc21` it was 43.3%; in that of `Cc1ccc2cccc(Oc3ccc(Nc4ncnc5onc(-c6ccccc6)c45)cc3)c2n1`, 71.9%; in that of `CCN1C(=O)N(c2ccccc2)C2Nn3c(s/c(=C4\C(=O)N(C(C)C)c5ccccc54)c3=O)=NC21` (centres undefined), 105%.
Consider `c1ccc2c(c1)oc1cc3sccc3nc12`, for which the growth was 102%.
In the case of `O=C1/C(=C/c2cccc(O)c2)COc2ccc(O)cc21` it was 98.1%; in that of `COc1cccc(C(=O)Cn2cc(/C=C(\C#N)S(=O)(=O)c3ccccc3)c3ccccc32)c1`, 95.6%.
With `CCOC(=O)C1=C(C)N=c2s/c(=C\c3ccccc3O)c(=O)n2C1c1ccc(OC)c2ccccc12` (centres undefined) the figure was 38.6%.
In the case of `Cn1c(/C=C(\C#N)c2ccccc2)nc2c(N3CCOCC3)nc(Cl)nc21` it was -58.4% (active); in that of `O=S(=O)(Nc1ncccn1)c1ccc(NC2Nc3nc4ccccc4nc3S2)cc1` (centres undefined), 102%; in that of `COC(=O)C1(C)CCC[C@]2(C)[C@H]3C[C@H]4C(C(C)C)=C[C@]3(CC[C@@H]12)[C@H]1[C@@H]4[C@@H](OCC#CCN2CCOCC2)CC[C@@H]1OCC#CCN1CCOCC1` (some centres undefined), 64.7%.
For `O=c1c2cc(F)ccc2sc2c(Nc3ccncc3)nc3ccccc3c12`, the growth was -67.5% (active).
In the case of `O=C(Cc1ccccc1)NC(c1ccc(Cl)cc1)c1c(O)ccc2ccccc12` (centres undefined) it was 21.7%.
With `Cc1c(-c2noc(-c3ccc([N+](=O)[O-])cc3)n2)no[n+]1[O-]` the figure was 102%.
In the case of `O=C(c1ccccc1)N(CCc1ccc(Cl)cc1)C(=S)N(C(=O)c1ccccc1)c1ccccc1` it was 96.6%.
As to `Cc1cc2c(c(C)c1Cl)C(=O)/C(=C/c1cccc([N+](=O)[O-])c1)O2`, the growth is 86.5%.
With `CCN1C(=O)N(CC)C2C1NC(=S)N2/N=C/C=C/c1ccccc1OC` (centres undefined) the figure was 53.5%; with `O=C1Nc2ccccc2/C1=C/c1cccs1`, 37%.
In the case of `COC(=O)/C(=C\c1c(-c2ccccc2)[nH]c2ccccc12)S(C)(=O)=O` it was 63.9%.
In the case of `C#CCn1cc(C=C2C(=O)N(C)C(=O)N(C)C2=O)c2cc(Cl)ccc21` it was 109%; in that of `COc1ccc2occ(C3=C(c4c[nH]c5ccccc45)C(=O)NC3=O)c2c1`, -24.3% (active); in that of `O=C1/C(=C/c2ccc(O)cc2)COc2ccc(O)c(O)c21`, 43.7%.
With `N#C/C(=C\c1c(-c2ccccc2)[nH]c2ccccc12)C(=O)c1ccccc1`, the growth is 68.9%.
With `CCCN1CCN(c2ccc3nc(-c4ccc5nc(-c6cc(OC)ccc6OC)[nH]c5c4)[nH]c3c2)CC1` the figure was 81.1%.
In the case of `O=C(NN1C(=O)CSC1c1ccc(Cl)cc1)c1[nH]c2ccc(F)cc2c1-c1ccccc1` (centres undefined) it was 47.4%.
With `O=Cc1cc2ccccc2nc1Nc1nccs1` the figure was 75.8%; with `COc1ccc(C2=Nn3c(NN)nnc3SC2)cc1`, 101%.
`COC(=O)/C(=C\c1c(C)[nH]c2ccccc12)S(=O)(=O)c1ccccc1`: the growth was 53%.
With `COC(=O)C1(C)COP(=O)(Nc2ccc(OC)cc2)OC1` (centres undefined) the figure was 108%.
In the case of `O=c1c2cccc(F)c2sc2c(N3CCNCC3)nc3ccccc3c12` it was 46.9%; in that of `CCOc1ccc2nc(C)cc(Nc3ccc(Br)cc3)c2c1`, 82.2%.
With `COc1cccc2c(=O)c3c(sc12)c(NCCCNCCO)nc1ccccc13` the figure was 42.4%; with `O=c1c(-c2nc3ccccc3[nH]2)cc2ccccc2n1Cc1cn(Cc2ccc(N3CCOCC3)cc2)nn1`, 6.82% (active); with `Nc1nc(-c2cnccn2)nn1-c1nc2ccccc2s1`, 97.7%.
As for `COc1ccc(-c2cn3c(C(=O)Nc4ccccc4Cl)c(-c4ccccc4)c4c3n2CCCC4)cc1`, the growth is 74.6%.
In the case of `NCCNc1nc2ccccc2c2c(=O)c3cc(F)cc(Cl)c3sc12` it was -73.4% (active); in that of `CNCCNc1nc2ccccc2c2c(=O)c3cccc(OC)c3sc12`, 22.8%.

Values taken from PubChem BioAssay (NCI).
